Rows were chosen to be rich in hits. Some 4.7% of all compounds tested hit in one or more screens of this group.
DRD3 antagonist: qHTS of D3 Dopamine Receptor Antagonist: qHTS | D(3) dopamine receptor (Homo sapiens), P35462 | D3R cells, DiscoveRx beta-arrestin luminescence, antagonist mode; active compounds read low | max response, negative = inhibition, % | 2.5% of 360,000 active; in the data active means max response below about -50%; inconclusive means no clear call, values can overlap the other calls; further: on the % scale 0 is the no-effect control and ±100 the full control effect
Target sequence (P35462 whole entry, looked up): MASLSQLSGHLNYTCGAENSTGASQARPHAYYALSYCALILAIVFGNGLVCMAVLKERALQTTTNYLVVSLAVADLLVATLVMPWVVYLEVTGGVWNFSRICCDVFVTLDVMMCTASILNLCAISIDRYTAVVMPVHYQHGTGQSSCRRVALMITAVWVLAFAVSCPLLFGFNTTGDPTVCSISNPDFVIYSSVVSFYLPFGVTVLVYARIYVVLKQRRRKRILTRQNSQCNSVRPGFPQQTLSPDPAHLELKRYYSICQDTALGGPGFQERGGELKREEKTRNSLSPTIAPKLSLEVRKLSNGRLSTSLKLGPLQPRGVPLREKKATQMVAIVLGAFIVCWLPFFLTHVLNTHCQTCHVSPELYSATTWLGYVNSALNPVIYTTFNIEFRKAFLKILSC
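Cells expressing the human receptor were seeded at 1500 cells/well, incubated overnight at 37 degrees C in 5% CO2, then exposed to library compounds with dopamine controls for 90 minutes at 37 degrees C before luminescent detection.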
TGFb SMAD3 inh: qHTS for Inhibitors of TGF-b | HepG2 CAGA-GFP TGF-b/SMAD3 reporter, GFP fluorescence, 18 h; TGF-beta stimulated, 500 pg/mL final | Potency, µM (highest dose often 46.1 µM), for the others: at the top dose activity, negative = inhibition, usual class: inhibitors | 1.2% of 410,000 active | AID 588855, 2011; further: potency means the concentration at half of the fitted maximal effect; on the % scale 0 is the no-effect control and ±100 the full control effect; nearly all actives have a fitted effect of over 65% in size
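Cell-based qHTS in HEPG2 carrying a CAGA-GFP Smad reporter; compounds added before 500 pg/mL final TGF-beta, 18 h incubation at 37 degrees C, GFP fluorescence quantified per cell by imaging cytometry.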
DRD3 agonist: qHTS of D3 Dopamine Receptor Agonist: qHTS | D3R DiscoveRx beta-arrestin cells, luminescence, 90 min | D(3) dopamine receptor (Homo sapiens), P35462 | AID 652048, 2013 | max activation, % | 0.58% of 410,000 active; in the data active means max activation above about 30%; further: 0% is about no effect
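Cells at 1500/well, incubated overnight, then treated with pinned compounds (dopamine as control) for 90 min at 37 degrees C. DiscoveRx reagent added for 30 - 60 minutes at room temperature; luminescence read.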
ATXN2 expr inh: Primary qHTS for Inhibitors of ATXN expression; 0.72% of 360,000 active; HEK-293 ATXN2-luciferase reporter, luminescence, 24 h; Potency, µM (titrated, usually from 57 µM), for the others: at the highest dose activity change, negative = inhibition, most hits filed as inhibitors; further: potency means the concentration at half of the fitted maximal effect; on the % scale 0 is the no-effect control and ±100 the full control effect; nearly all actives have a fitted effect of over 55% in size
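qHTS (up to 57 uM final) was run with 24 h compound exposure of reporter cells at 37 °C. Each well was multiplexed: SteadyGlo luminescence measured ATXN2-luciferase expression after a fluorogenic Gly-Phe-AFC viability readout (25 uM final).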
ATXN viability: Viability Counterscreen for Primary qHTS for Inhibitors of ATXN expression; Potency, µM (titrated, usually from 56.7 µM), usual class: cytotoxic; S2 cells (HEK-293 line with an ATXN2-luciferase reporter) viability, CellTiter-Fluor protease fluorescence, 24 h; 0.49% of 400,000 active; further: potency means the concentration at half of the fitted maximal effect; nearly all actives have a fitted effect of over 40% in size
HepG2 tox-1: qHTS for Inhibitors of TGF-b: Cytotox Counterscreen | HepG2 CAGA-GFP viability, ATP luminescence, 18 h | Potency, µM (series often up to 46.1 µM), without a hit: at the highest dose activity change, negative = cytotoxicity, hits mostly cytotoxic | 0.76% of 410,000 active | AID 588856, 2011; further: potency means the concentration at half of the fitted maximal effect
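CellTiter-Glo luminescence gave cytotoxicity after 18 hours at 37 degrees C. The cells were HepG2 CAGA-GFP in 1% FBS DMEM, stimulated with 500 pg/mL TGF-beta after compound addition. %Activity was normalised to no-cell wells (complete cell-killing) and DMSO (no toxicity), and curves were fitted and classified.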
TGFb confirm: qHTS for Inhibitors of TGF-b: Confirmation of Cherry Picks; shares compounds with TGFb SMAD3 inh; HepG2 CAGA-GFP TGF-b reporter, GFP fluorescence, 18 h; cells stimulated with TGF-beta, 500 pg/mL; Potency, µM (top dose mostly 46.1 µM), inactives show at the highest dose activity, negative = inhibition, hits mostly inhibitors; 63% of 1,600 active; further: potency means the concentration at half of the fitted maximal effect; on the % scale 0 is the no-effect control and ±100 the full control effect; nearly all actives have a fitted effect of over 65% in size
HepG2 tox-2: qHTS for Inhibitors of TGF-b: Cytotox Counterscreen for Cherry Picks; HepG2 CAGA-GFP viability, ATP luminescence, 18 h; cells stimulated with TGF-beta, 500 pg/mL; shares compounds with TGFb SMAD3 inh; Potency, µM (highest dose often 46.1 µM), inactives show at the top dose activity, negative = cytotoxicity, hits mostly inhibitors; 27% of 1,600 active; further: potency means the concentration at half of the fitted maximal effect; on the % scale 0 is the no-effect control and ±100 the full control effect; nearly all actives have a fitted effect of over 70% in size
TGFb CCL64 inh: qHTS for Inhibitors of TGF-b: CCL64 Cells Orthogonal Assay for Cherry Picks | shares compounds with TGFb SMAD3 inh | CCL64 CAGA-GFP reporter, TGF-b stimulated, GFP fluorescence, 18 h | Potency, µM (highest dose often 46.1 µM), for the others: at the top dose activity, negative = inhibition, most hits filed as inhibitors | 41% of 1,600 active | AID 720536, 2013; further: potency means the concentration at half of the fitted maximal effect; nearly all actives have a fitted effect of over 65% in size
TGFb COP inh: qHTS for Inhibitors of TGF-b: Hit Validation in HepG2 Cells using COP promoter; shares compounds with TGFb SMAD3 inh; HepG2 COP-GFP TGF-b reporter, GFP fluorescence, 18 h; cells stimulated by added recombinant TGF-beta; Potency, µM (top dose mostly 46.1 µM), for the others: top-dose activity, negative = inhibition, actives largely listed as inhibitors; 3% of 1,600 active; AID 720537, 2013; further: potency means the concentration at half of the fitted maximal effect; nearly all actives have a fitted effect of over 70% in size
Active calls of the source: *; i = inactive; ? = inconclusive; nt = no result given. Unless noted, the call rests on the fitted dose curve; in most records, active means well fitted curve in the direction sought with a large enough effect; inconclusive means small, poorly fitted or top-dose-only effect, or another doubt; inactive means no such curve, though single readings can be large; an effect the other way counts as inactive or inconclusive.

SMILES	DRD3 antagonist	TGFb SMAD3 inh	DRD3 agonist	ATXN2 expr inh	ATXN viability	HepG2 tox-1	TGFb confirm	HepG2 tox-2	TGFb CCL64 inh	TGFb COP inh
CC(C)(O)C#Cc1ccc([C@@H]2C[C@H]3CN(c4ccccc4)C(=O)[C@]34CCCN24)s1	-8.6	2.24µM*	-4.9	?	?	-10.3%	0.731µM*	?	5.17µM*	16.2%
Cc1cccc(C2(c3cccc(C)c3)CC2C(=O)Nc2ccc([N+](=O)[O-])cc2O)c1 (centres undefined)	-69.5*	7.94µM*	-10.5	?	17.8µM*	11.2µM*	6.51µM*	11.6µM*	7.31µM*	12.4%
COc1ccc([C@H]2CC(=O)C=C(c3ccc(F)cc3OCc3ccccc3)C2)cc1	4.7	-5.8%	28.6	-13.5%	i	-15.8%	nt	nt	nt	nt
Cc1ccc(Cc2c(-c3ccc(Cl)cc3)nc3cc(C)c(Br)c(C)n23)cc1	0.0	11.2µM*	-10.8	5.0%	i	-21.0%	20.6µM*	-23.5%	-17.6%	-7.0%
Cn1c(N2CCN(S(=O)(=O)c3ccc(F)cc3)CC2)nc2ccccc21	-12.0	0.8%	2.5	-10.6%	i	-17.4%	nt	nt	nt	nt
CCCCNc1ccc(/C=C2\C=Cc3ccccc32)cc1	nt	-27.7%	nt	nt	nt	-28.0%	nt	nt	nt	nt
CC(C)c1ccc(OCC(=O)Nc2c(Cl)ccc3nsnc23)cc1	nt	23.9%	-9.9	-12.4%	i	-0.3%	nt	nt	nt	nt
C=CCn1c(SCC(=O)N(CC)C2CCS(=O)(=O)C2)nnc1-c1ccccc1 (centres undefined)	-17.8	4.8%	3.4	-2.6%	?	20.0%	nt	nt	nt	nt
CCOc1nc(N=C(N)N)nc2c(C)cccc12	7.1	7.94µM*	-0.3	?	?	-22.0%	16.4µM*	?	6.9%	27.4%
COc1ccc2c(c1OC)C(=O)OC2Nc1nc(-c2ccc(-c3ccccc3)cc2)cs1 (centres undefined)	-14.4	7.08µM*	0.0	103.1%	i	-12.1%	23.1µM*	-17.3%	?	-2.2%
COc1ccc2c(c1)OC[C@H]1[C@H]2N2C(=O)CN(Cc3ccc(Cl)cc3)C(=O)[C@@]2(C)[C@H]1c1ccccc1	-14.0	5.01µM*	-8.9	0.0%	i	-24.6%	?	-3.9%	-1.0%	0.1%
